Consider 7 compounds from PubChem BioAssay (EPA / NIEHS).

Records with an inconclusive call do not appear. Activity calls are given as the source filed them. How the source made its calls: active means hit-call score of the fitted dose curve at least 0.9, where 1 is the maximum; inconclusive means response in the unintended direction; inactive means score below 0.9.

Experiment [1] can be described thus: TOX21_p53_BLA_p2_viability: Viability Assessment in the Tox21 HCT-116 p53 Agonism Beta-lactamase Assay, Phase 2 (AID 2283591).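 Further: compound exposure lasted 16 h at 37 °C; actives lower the ATP signal meaning cytotoxicity.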 The gist of the method:
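Cytotoxicity readout: CellTiter-Glo ATP luminescence, 30 min at room temperature, after the beta-lactamase read. Cells were HCT116 exposed 16 h at 37C to compounds pin-transferred at 217-fold dilution from DMSO stocks.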

Experiment [2] has as its target Cellular tumor antigen p53 (Homo sapiens) (UniProt P04637). Nature of the experiment: TOX21_p53_BLA_p2_ratio: Tox21 HCT-116 p53 Agonism Beta-lactamase Assay, Ratio, Phase 2 (AID 2283592). The gist of the method:
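HCT116 p53-bla; 4000 cells/well; 5 h pre-incubation; cpd in DMSO, 217-fold dilution; 16 h 37C/5% CO2; CCF4-AM 2 h RT; Ex 405, Em 460/530 ratio; DMSO = baseline; positive fitting direction.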

Experiment [3] has the same target. Nature of the experiment: TOX21_p53_BLA_p3_ratio: Tox21 HCT-116 p53 Agonism Beta-lactamase Assay, Ratio, Phase 3 (AID 2283596). The gist of the method:
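HCT116 p53-bla cells (4000/well) given compound in DMSO (217-fold dilution) after 5 h, incubated 16 h at 37C. CCF4-AM substrate 2 h at room temperature; 460/530 nm emission ratio, gain fitted against DMSO.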

Experiment [4] can be described thus: TOX21_p53_BLA_p4_viability: Viability Assessment in the Tox21 HCT-116 p53 Agonism Beta-lactamase Assay, Phase 4 (AID 2283597).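 Further: hits lower the luminescence signal meaning cytotoxicity.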 The gist of the method:
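Cells plated, 5 h pre-incubation; DMSO compounds pinned (217-fold dilution); 16 h, 37C/5% CO2; CCF4-AM 2 h RT; CellTiter-Glo 30 min RT; luminescence read.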

The target in experiment [5] is Cellular tumor antigen p53 (Homo sapiens) (UniProt P04637). Nature of the experiment: TOX21_p53_BLA_p5_ratio: Tox21 HCT-116 p53 Agonism Beta-lactamase Assay, Ratio, Phase 5 (AID 2283599). The gist of the method:
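Beta-lactamase reporter ratio (blue 460 nm over green 530 nm, 405 nm excitation) after 2 h CCF4-AM loading, in HCT-116 cells exposed 16 h at 37 C to compounds pinned at 217-fold dilution. Increases relative to DMSO baseline scored.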

The target is the same in experiment [6]. Nature of the experiment: TOX21_p53_BLA_p4_ratio: Tox21 HCT-116 p53 Agonism Beta-lactamase Assay, Ratio, Phase 4 (AID 2283601). In short, it runs like this: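 Signal is the blue/green (460nm/530nm) ratio of cleaved versus uncleaved CCF4-AM substrate, read after 2 h substrate loading. Cells were HCT116 carrying the p53-responsive beta-lactamase reporter, dosed 16 h at 37C, 5% CO2; CellTiter-Glo measured in parallel.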

Experiment [7] can be described thus: TOX21_p53_BLA_p5_viability: Viability Assessment in the Tox21 HCT-116 p53 Agonism Beta-lactamase Assay, Phase 5 (AID 2283600). The gist of the method:
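4000 cells/well; 5 h pre-incubation; DMSO compounds pin-transferred, 217-fold dilution; 16 h, 37C/5% CO2; CCF4-AM 2 h RT; CellTiter-Glo 30 min RT; luminescence.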

The target in experiment [8] is PGR (gene 5241) (UniProt P06401). Nature of the experiment: TOX21_PR_BLA_Followup_Antagonist_ratio: Tox21 HEK293 Progesterone Receptor (PR) Antagonism Beta-lactamase Follow-Up Assay, Ratio (AID 2283934). In short, it runs like this: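 PR-UAS-bla HEK293T cells in medium with 2% charcoal-stripped FBS were treated with compounds plus 1 nM (final) promegestone (R5020) for 16 hr at 37C. LiveBLAzer B/G FRET substrate was then added for 2 h at room temperature; signal is cleaved/uncleaved substrate ratio versus DMSO.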

Experiment [9] is described as follows: TOX21_PR_BLA_Followup_Agonist_viability: Viability Assessment in the Tox21 HEK293 Progesterone Receptor (PR) Agonism Beta-lactamase Follow-Up Assay (AID 2283935).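 Further: signal loss means lower viability so actives are cytotoxic.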 The gist of the method:
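PR-UAS-bla HEK293T cells in 2% charcoal-stripped FBS medium, compound added after 6 hr plating, 16 hr at 37C/5% CO2. After bla FRET read, CellTiter-Glo added; luminescence read after 30 min at room temperature; signal loss marks cytotoxicity.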

Experiment [10] can be described thus: TOX21_PR_BLA_Followup_Antagonist_viability: Viability Assessment in the Tox21 HEK293 Progesterone Receptor (PR) Antagonism Beta-lactamase Follow-Up Assay (AID 2283936).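 Further: hits lower the luminescence signal meaning cytotoxicity.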 In short, it runs like this:
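PR-UAS-bla HEK293T cells (3,000/well, 2% charcoal-stripped FBS) given compound plus R5020 agonist, 16 h at 37C. CellTiter-Glo added after bla read, 30 min at room temperature; luminescence loss indicates cytotoxicity.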

The nature of experiment [11]: TOX21_PR_LUC_Followup_Agonist_viability: Viability Assessment in the Tox21 HEK293 Progesterone Receptor (PR) Agonism Luciferase Follow-Up Assay (AID 2283941).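 Further: loss of signal means cytotoxicity so actives lower viability.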 In short, it runs like this: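 HEK293-PR-A-luc cells, pre-cultured 5 days in 10% charcoal-stripped FBS, were seeded at 3,000 cells/well, rested 5 h at 37C, then given compound in DMSO for 16 h at 37C. Cellular ATP was read by CellTiter-Glo luminescence; signal loss indicates cytotoxicity.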

Sequence of Cellular tumor antigen p53 (Homo sapiens) (P04637 whole entry, looked up): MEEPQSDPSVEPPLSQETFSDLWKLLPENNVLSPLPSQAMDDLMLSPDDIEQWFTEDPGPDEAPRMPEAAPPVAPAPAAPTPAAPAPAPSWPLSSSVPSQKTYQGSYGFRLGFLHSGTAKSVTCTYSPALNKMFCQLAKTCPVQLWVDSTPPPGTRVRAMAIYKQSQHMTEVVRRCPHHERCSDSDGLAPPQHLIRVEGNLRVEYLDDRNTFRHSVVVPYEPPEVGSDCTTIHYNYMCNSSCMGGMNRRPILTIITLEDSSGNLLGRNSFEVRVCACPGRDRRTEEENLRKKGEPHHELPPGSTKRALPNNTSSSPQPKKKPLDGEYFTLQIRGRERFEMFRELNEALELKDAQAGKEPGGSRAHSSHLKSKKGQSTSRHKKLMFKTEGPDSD
Sequence of PGR (gene 5241) (P06401 whole entry, looked up): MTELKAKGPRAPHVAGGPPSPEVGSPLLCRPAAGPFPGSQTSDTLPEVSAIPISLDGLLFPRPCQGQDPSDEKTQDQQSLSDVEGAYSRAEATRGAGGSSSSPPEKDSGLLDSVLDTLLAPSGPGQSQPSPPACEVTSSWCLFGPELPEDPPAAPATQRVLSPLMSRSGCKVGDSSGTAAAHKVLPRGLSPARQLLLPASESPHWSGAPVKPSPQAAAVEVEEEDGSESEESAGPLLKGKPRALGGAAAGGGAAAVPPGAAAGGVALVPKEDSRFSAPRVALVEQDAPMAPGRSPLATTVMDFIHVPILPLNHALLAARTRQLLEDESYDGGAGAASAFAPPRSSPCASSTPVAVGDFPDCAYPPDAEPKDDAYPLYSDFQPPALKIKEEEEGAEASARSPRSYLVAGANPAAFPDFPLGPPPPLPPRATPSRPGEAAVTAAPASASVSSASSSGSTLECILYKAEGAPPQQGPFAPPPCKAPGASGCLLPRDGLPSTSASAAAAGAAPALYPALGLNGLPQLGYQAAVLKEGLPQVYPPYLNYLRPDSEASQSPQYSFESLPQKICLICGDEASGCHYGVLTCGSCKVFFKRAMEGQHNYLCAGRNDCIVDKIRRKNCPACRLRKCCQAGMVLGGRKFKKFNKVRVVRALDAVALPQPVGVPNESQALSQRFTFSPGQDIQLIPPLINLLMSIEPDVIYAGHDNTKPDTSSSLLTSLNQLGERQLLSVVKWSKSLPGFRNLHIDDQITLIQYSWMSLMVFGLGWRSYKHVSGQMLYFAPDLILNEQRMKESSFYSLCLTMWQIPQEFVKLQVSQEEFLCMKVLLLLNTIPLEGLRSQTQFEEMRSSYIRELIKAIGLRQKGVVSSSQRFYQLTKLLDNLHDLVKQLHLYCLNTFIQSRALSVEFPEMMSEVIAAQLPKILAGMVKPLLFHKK

Consider `N#C/C(=C1\SCC(c2ccccc2Cl)S1)n1ccnc1` (stereo not drawn), for which the compound was called inactive in [1], in [2], in experiment [3], in [4], in [5] and in [6].
For `O=C(O)C(S)C(S)C(=O)O` (stereo not drawn), the compound was classed as inactive in experiment [1], in experiment [2], in experiment [3], in experiment [4], in experiment [5] and in [7]. In addition, the result in experiment [6] was inactive.
Take `COCCOC(=O)C1=C(C)NC(C)=C(C(=O)OC/C=C/c2ccccc2)C1c1cccc([N+](=O)[O-])c1` (stereo not drawn): the outcome in [1], in [2], in [3], in experiment [4], in [5] and in experiment [7] was inactive. The outcome in experiment [6], in experiment [9], in experiment [10] and in experiment [11] was inactive. For the same compound, the AC50 (as a rule, the midpoint of the concentration-response curve, whichever way the signal moves) in [8] was 6.12 µM (active).
Consider `COS(=O)(=O)C(F)(F)F`, for which the compound was called inactive in experiment [1], in experiment [2], in [3], in experiment [4], in [7] and in experiment [6].
As to `NC(=O)c1cc[n+](CC2=C(C(=O)O)N3C(=O)[C@@H](NC(=O)[C@@H](c4ccccc4)S(=O)(=O)[O-])[C@H]3SC2)cc1`, the compound was classed as inactive in experiment [1], in experiment [2], in [3], in [4], in experiment [5] and in experiment [6].
With `C=CCOc1ccc(CC(=O)O)cc1Cl`, the compound was classed as inactive in experiment [1], in experiment [2], in [3], in experiment [4], in experiment [7] and in experiment [6].
As to `CCN[C@H]1CN(CCCOC)S(=O)(=O)c2sc(S(N)(=O)=O)cc21`, the compound was classed as inactive in experiment [1], in [2], in experiment [3], in experiment [4], in experiment [5] and in experiment [6].
